The source of these data is PubChem BioAssay (NCATS).

The nature of test [1]: qHTS of pediatric cancer cell lines to identify multiple opportunities for drug repurposing: Primary screen for SJ-GBM2 cells (AID 1347091). Also: potency is read from the fitted curve at half-maximal effect. The essentials:
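Eight- or eleven-point concentration series, 48 h treatment at 37 degrees C in growth media; readout CellTiter-Glo luminescence. Potency and efficacy were taken from the concentration-response curves.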
A general note: In qHTS, concentration-response curves come from the screen itself.

Test [2] can be described thus: qHTS of pediatric cancer cell lines to identify multiple opportunities for drug repurposing: Primary screen for A673 cells (AID 1347092). Also: nearly all actives have a fitted effect of over 45% in size. Also: potency is read from the fitted curve at half-maximal effect. The procedure, abridged: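 Luminescence from CellTiter-Glo, taken after 15 min at room temperature, served as the proxy for metabolically active cells following 48 h treatment. Both potency and efficacy were taken from curves fitted to the titration data.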

Test [3] in a line: qHTS of pediatric cancer cell lines to identify multiple opportunities for drug repurposing: Primary screen for SK-N-MC cells (AID 1347093). Also: potency is read from the fitted curve at half-maximal effect. The essentials:
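Metabolically active cells were quantified by ATP-dependent luminescence (CellTiter-Glo, 15 min at room temperature) following 48 h treatment. Cells had been plated at 500-1,000 per well and settled for 5 h beforehand.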

Test [4] is described as follows: qHTS of pediatric cancer cell lines to identify multiple opportunities for drug repurposing: Primary screen for BT-37 cells (AID 1347094). Also: potency is read from the fitted curve at half-maximal effect. The essentials: (§1)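 Viability was measured as metabolically active cells after 48 hours of treatment, read by CellTiter-Glo luminescence. Compounds were tested at multiple final concentrations, giving concentration-response curves.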

Test [5] is described as follows: qHTS of pediatric cancer cell lines to identify multiple opportunities for drug repurposing: Primary screen for NB-EBc1 cells (AID 1347095). Also: potency is read from the fitted curve at half-maximal effect. The essentials:
as §1

A short description of test [6]: qHTS of pediatric cancer cell lines to identify multiple opportunities for drug repurposing: Primary screen for U-2 OS cells (AID 1347096). Also: nearly all actives have a fitted effect of over 50% in size. Also: potency is read from the fitted curve at half-maximal effect. The procedure, abridged: (§2)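 Cells (500-1,000/well) in growth media were settled 5 h at 37 degrees C, then given compounds for 48 h. Viability was read as CellTiter-Glo luminescence. Primary runs used MIPE at 11 points (0.78 nM-46 µM) and NPC at 8 points (0.59 nM-46 µM); follow-ups used 11 points.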

Test [7] is described as follows: qHTS of pediatric cancer cell lines to identify multiple opportunities for drug repurposing: Primary screen for SK-N-SH cells (AID 1347098). Also: nearly all actives have a fitted effect of over 65% in size. Also: potency is read from the fitted curve at half-maximal effect. The procedure, abridged:
(§3)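 Cells (500-1,000/well) rested 5 h, then received compounds for 48 h; metabolically active cells were measured by CellTiter-Glo luminescence. Final concentrations spanned up to 46 µM (MIPE, 11-point) or 0.59 nM-46 µM (NPC, 8-point) in primary screens, 11-point in follow-ups.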

Test [8] can be described thus: qHTS of pediatric cancer cell lines to identify multiple opportunities for drug repurposing: Primary screen for LAN-5 cells (AID 1347100). Also: potency is read from the fitted curve at half-maximal effect. The essentials:
as §2

Test [9] in a line: qHTS of pediatric cancer cell lines to identify multiple opportunities for drug repurposing: Primary screen for BT-12 cells (AID 1347101). Also: nearly all actives have a fitted effect of over 25% in size. Also: potency is read from the fitted curve at half-maximal effect. The procedure, abridged:
as §3

Test [10] in a line: qHTS of pediatric cancer cell lines to identify multiple opportunities for drug repurposing: Primary screen for Rh18 cells (AID 1347102). Also: nearly all actives have a fitted effect of over 65% in size. Also: potency is read from the fitted curve at half-maximal effect. The essentials: as §2
Test [11] is described as follows: qHTS of pediatric cancer cell lines to identify multiple opportunities for drug repurposing: Primary screen for OHS-50 cells (AID 1347103). Also: nearly all actives have a fitted effect of over 40% in size. Also: potency is read from the fitted curve at half-maximal effect. The essentials:
as §3

Test [12] can be described thus: qHTS of pediatric cancer cell lines to identify multiple opportunities for drug repurposing: Primary screen for RD cells (AID 1347104). Also: nearly all actives have a fitted effect of over 55% in size. Also: potency is read from the fitted curve at half-maximal effect. The procedure, abridged: as §1
Test [13] in a line: qHTS of pediatric cancer cell lines to identify multiple opportunities for drug repurposing: Primary screen for MG 63 (6-TG R) cells (AID 1347105). Also: nearly all actives have a fitted effect of over 50% in size. Also: potency is read from the fitted curve at half-maximal effect. The procedure, abridged:
as §1

A short description of test [14]: qHTS of pediatric cancer cell lines to identify multiple opportunities for drug repurposing: Primary screen for control Hh wild type fibroblast cells (AID 1347106). Also: nearly all actives have a fitted effect of over 55% in size. Also: potency is read from the fitted curve at half-maximal effect. The essentials:
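Viability after 48 h compound treatment at 37C, 500-1,000 cells/well, read as ATP luminescence with CellTiter-Glo. Primary screens used 11-point (MIPE, 0.78 nM-46 µM) or 8-point (NPC, 0.59 nM-46 µM) final concentrations; follow-up screens used 11-point dilutions.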

Test [15] in a line: qHTS of pediatric cancer cell lines to identify multiple opportunities for drug repurposing: Primary screen for Rh41 cells (AID 1347108). Also: nearly all actives have a fitted effect of over 70% in size. Also: potency is read from the fitted curve at half-maximal effect. The essentials:
as §1

Test [16] can be described thus: qHTS of pediatric cancer cell lines to identify multiple opportunities for drug repurposing: Primary screen for Rh30 cells (AID 1347107). Also: series mostly up to about 46 µM; nearly all actives have a fitted effect of over 75% in size. The procedure, abridged: as §2
Test [17] in a line: qHTS of pediatric cancer cell lines to identify multiple opportunities for drug repurposing: Confirmatory screen for A673 cells (AID 1347110).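 Also: cells exposed to compound for 48 h before the viability read; nearly all actives have a fitted effect of over 65% in size.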 Also: potency is read from the fitted curve at half-maximal effect. The procedure, abridged: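 qHTS titration format: primary MIPE 0.78 nM-46 µM (11 pts), NPC 0.59 nM-46 µM; confirmation 11 pts. 48 h, CTG luminescence.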
A short description of test [18]: qHTS of pediatric cancer cell lines to identify multiple opportunities for drug repurposing: Primary screen for Saos-2 cells (AID 1347097). Also: nearly all actives have a fitted effect of over 40% in size. Also: potency is read from the fitted curve at half-maximal effect. The essentials:
as §1

Test [19] can be described thus: qHTS of pediatric cancer cell lines to identify multiple opportunities for drug repurposing: Primary screen for NB1643 cells (AID 1347099). Also: nearly all actives have a fitted effect of over 50% in size. Also: potency is read from the fitted curve at half-maximal effect. The essentials: as §1
Test [20] in a line: qHTS of pediatric cancer cell lines to identify multiple opportunities for drug repurposing: Confirmatory screen for NB1643 cells (AID 1347109). Also: nearly all actives have a fitted effect of over 45% in size. Also: potency is read from the fitted curve at half-maximal effect. The essentials: as §2

“And” between values parts separate entries of the source, which are not always exact repeats. Equal entries are not always repeated. Results filed as inconclusive are left out. The source made the active and inactive calls. Calls follow the shape of the dose curve; as a rule, active = well fitted curve in the direction sought with a large enough effect; inconclusive = small, poorly fitted or top-dose-only effect, or another doubt; inactive = no such curve, though single readings can be large; an effect the other way counts as inactive or inconclusive.

Take `NC(=O)OCC(COC(N)=O)c1ccccc1`: the Potency entry in test [1], in test [2], in test [3], in test [4], in test [5] and in [6] was “inactive” in each case. Further, the Potency result in test [7], in [8], in test [9], in test [10], in test [11] and in [12] was “inactive” each time. The Potency entry in test [13], in test [14] and in test [15] was “inactive” each time.
As for `CN(Cc1cnc2nc(N)nc(N)c2n1)c1ccc(C(=O)N[C@@H](CCC(=O)O)C(=O)O)cc1`, the Potency in test [1] was 47.3 nM (active) and 41.8 nM (active); in test [2], 4.2 nM (active) and 59 nM (active); in test [3], 3 nM (active); in test [4], 9.8 nM (active) and 48.5 nM (active); in [5], 106 nM (active) and 187 nM (active); in [8], 52.6 nM (active). In addition, the Potency is 6.2 nM (active) in test [9], 9.8 nM (active) in test [11], 10.6 nM (active) in test [12] and 32.9 nM (active) in test [17]. In addition, the Potency result in [7], in test [10], in test [13], in test [14] and in test [15] was “inactive” each time. The result in test [16] was inactive.
Consider `COc1cc2nc(N(C)CCCNC(=O)C3CCCO3)nc(N)c2cc1OC` (configuration not stated), for which the Potency entry in test [1], in test [2], in [4], in [5], in test [6] and in [18] was “inactive” in each case. The Potency result in [7], in test [19], in test [8], in test [9], in test [10] and in [11] was “inactive” in each case. In addition, the Potency result in test [13] and in [15] was “inactive” throughout. Besides, the outcome in test [16] was inactive.
Take `CS(=O)(=O)Nc1ccc([N+](=O)[O-])cc1Oc1ccccc1`: the Potency entry in [1], in [2], in [4], in [5], in test [7] and in test [9] was “inactive” each time. In addition, the Potency result in test [10], in [11], in test [12], in [13], in test [14] and in test [15] was “inactive” throughout. For the same compound, the Potency entry in test [20] and in test [17] was “inactive” throughout. Further, in test [3], the Potency is 23500 nM (active). For the same compound, the outcome in test [16] was inactive.
For the compound `Nc1c2c(nc3ccccc13)CCCC2`, the Potency entry in test [1], in test [2], in [3], in test [4], in test [5] and in test [6] was “inactive” in each case. Also, the Potency result in [18], in [7], in [8], in [9], in test [10] and in [11] was “inactive” each time. Further, the Potency entry in test [12], in test [13], in test [14] and in test [15] was “inactive” each time.
`Cc1cnc(C(=O)NCCc2ccc(S(=O)(=O)NC(=O)NC3CCCCC3)cc2)cn1`: the Potency result in test [1], in test [2], in [3], in [4], in [5] and in test [18] was “inactive” in each case. In addition, the Potency entry in [7], in test [19], in [8], in test [9], in test [10] and in [11] was “inactive” each time. The Potency result in [12], in [13] and in [15] was “inactive” each time.
On to `CCCCc1oc2ccccc2c1C(=O)c1cc(I)c(OCCN(CC)CC)c(I)c1`, for which the Potency in test [1] was 8.33 µM (active); in test [2] it was 4.69 µM (active) and 26.6 µM (active); in test [3], 1.18 µM (active) and 13.3 µM (active); in [4], 30.9 µM (active); in test [5], 8.33 µM (active); in test [6], 7430 nM (active). Moreover, the Potency in test [18] was 18.7 µM (active) and 26.6 µM (active); in test [7], 8.57 µM (active) and 21.7 µM (active); in [8], 1480 nM (active); in test [9], 4.32 µM (active) and 21.9 µM (active); in test [10], 16.6 µM (active); in test [11], 5.44 µM (active) and 11 µM (active). Further, the Potency in test [12] is 26.4 µM (active) and 26.6 µM (active); in test [20] it was 44700 nM (active); in test [17] it was 56200 nM (active). The Potency result in [14] is “inactive”.
As for `CC[N+](CC)(CC)CCOc1cccc(OCC[N+](CC)(CC)CC)c1OCC[N+](CC)(CC)CC`, the Potency entry in test [1], in [2], in test [3], in test [4], in test [5] and in test [6] was “inactive” each time. For the same compound, the Potency result in test [7], in test [19], in test [8], in test [9], in test [10] and in test [11] was “inactive” in each case. Moreover, the Potency entry in test [13], in test [14] and in test [15] was “inactive” each time. Also, the outcome in [16] was inactive.
As for `NCCCCCC(=O)O`, the Potency entry in test [1], in [2], in test [4], in test [5], in test [6] and in test [18] was “inactive” in each case. For the same compound, the Potency result in test [7], in test [19], in test [8], in [9], in test [10] and in [11] was “inactive” each time. In addition, the Potency entry in [12], in test [13] and in [15] was “inactive” in each case.
On to `CC(C)(C)C(=O)Oc1ccc(S(=O)(=O)Nc2ccccc2C(=O)NCC(=O)O)cc1`, for which the Potency result in test [1], in [2], in [3], in test [4], in test [5] and in test [6] was “inactive” each time. The Potency result in test [7], in test [19], in test [8], in test [9], in test [10] and in test [11] was “inactive” in each case. For the same compound, the Potency entry in test [12], in [13], in test [14] and in test [15] was “inactive” in each case.
As for `Clc1ccc2c(c1)C(N1CCNCC1)=Nc1ccccc1O2`, the Potency result in test [1], in [2], in test [4], in test [5], in test [6] and in [18] was “inactive” throughout. Further, the Potency entry in test [7], in test [19], in test [8], in test [9], in [10] and in test [11] was “inactive” throughout. For the same compound, the Potency entry in test [13] and in test [15] was “inactive” throughout. Also, the result in test [16] was inactive.
For the compound `COc1cc2c(c(OC)c1OC)-c1ccc(OC)c(=O)cc1[C@@H](NC(C)=O)CC2`, the Potency in test [1] is 42.2 nM (active) and 1 nM (active); in [2], 6.7 nM (active); in [3], 4.2 nM (active) and 1 nM (active); in test [4] it was 6.2 nM (active) and 172 nM (active); in test [5] it was 42.2 nM (active) and 1 nM (active); in test [19] it was 8.4 nM (active). The Potency in [9] was 11 nM (active) and 1 nM (active); in test [11], 4.9 nM (active) and 1 nM (active); in [15] it was 20.9 µM (active); in [20] it was 44.7 nM (active); in test [17], 31.6 nM (active). In addition, the Potency result in test [10], in test [13] and in test [14] was “inactive” in each case.
`O=C1c2c(O)ccc(O)c2C(=O)c2c(NCCNCCO)ccc(NCCNCCO)c21`: the Potency in [1] was 332 nM (active) and 422 nM (active); in test [2], 590 nM (active) and 168 nM (active); in [3] it was 235 nM (active) and 1 nM (active); in test [4], 243 nM (active) and 38.9 nM (active); in [5] it was 74.3 nM (active) and 59.6 nM (active); in test [7], 383 nM (active) and 486 nM (active). The Potency is 469 nM (active) and 668 nM (active) in test [19]; 83.3 nM (active) in [8]; 1.72 µM (active) and 490 nM (active) in test [9]; 2.09 µM (active) and 2.37 µM (active) in test [10]; 344 nM (active) and 49 nM (active) in test [11]; 4.69 µM (active) and 6.68 µM (active) in [12]. Besides, the Potency in [13] is 372 nM (active); in test [14], 13300 nM (active); in test [15], 4.18 µM (active) and 9.44 µM (active); in test [20] it was 369 nM (active); in test [17], 147 nM (active).
